According to the OligoGym collection:
Further: reference of the scale not given here.

What follows are sequences tested against METTL21D (assay: pooled miR-30 sensor sort-seq; sequence = guide strand). Details: shRNA.
TTAAACTCTGAAGACAAACTAA showed a sensor-assay potency score (higher = more potent) of -0.429.
In the case of TTGGCTTGAACAGAACCAGTGA, the sensor-assay potency score (higher = more potent) is reported as 0.803.
TTGCAATTCCTCAAGATCGGTG was tested, and the sensor-assay potency score (higher = more potent) was -0.436.
Sequence TTGTAGTTATTCAAAAACCTTT has a sensor-assay potency score (higher = more potent) of -1.15.
With TGAACTAAGTAACCTAAGCTGG the sensor-assay potency score (higher = more potent) was -0.584.
TAGCACTGTACCATCCCGCTTC was tested, and the sensor-assay potency score (higher = more potent) was 0.175.
TATAGAACTACATTTGTAGTTA gave a sensor-assay potency score (higher = more potent) of 0.621.
In the case of TTCGTTGTTCATAACAACATAT, the sensor-assay potency score (higher = more potent) is reported as -1.05.

These sequences were tested against MET in the same assay as above. Details: shRNA.
TAGAATGACATTCTGGATGGGT showed a sensor-assay potency score (higher = more potent) of 0.522.
Work on TTGCTTTGTGCGAACACCCCGA yielded a sensor-assay potency score (higher = more potent) of 0.0698.
TGATCGAGAAACCACAACCTGC showed a sensor-assay potency score (higher = more potent) of -1.33.
TTAAACACTTCCTTCTTTGTGG gave a sensor-assay potency score (higher = more potent) of 0.061.
TTCATTGAAATGCACAATCAGG gave a sensor-assay potency score (higher = more potent) of -0.957.
For TTCTGTGAGAATACACTCCAGA, the sensor-assay potency score (higher = more potent) was -0.115.
Work on TATGTCAGCAGTATGATTGTGG yielded a sensor-assay potency score (higher = more potent) of 0.148.
In the case of TTGATATTGAGACAACACCAGC, the sensor-assay potency score (higher = more potent) is reported as -1.2.
TATATTAAACACTTCCTTCTTT was tested, and the sensor-assay potency score (higher = more potent) was 0.147.
For TTTCTTGCCATCATTGTCCAAC, the sensor-assay potency score (higher = more potent) was -0.767.
TTGAGTTTGCAGACTTTCCAAA was tested, and the sensor-assay potency score (higher = more potent) was -0.558.
TATTCTTGTGTGAAAAGTCTGA showed a sensor-assay potency score (higher = more potent) of 0.132.
